Inconclusive results are not listed. Active and inactive are the calls of the source. How the source made its calls: active means hit-call score of the fitted dose curve at least 0.9, where 1 is the maximum; inconclusive means response in the unintended direction; inactive means score below 0.9.
Molecular target: Nuclear receptor subfamily 1 group I member 2 (Homo sapiens) (UniProt O75469)
Assay: NVS_NR_hPXR: NovaScreen (NVS) Nuclear Receptor Binding Assay for human Pregnane X Receptor (PXR) (AID 2283365);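 further: a drop in FRET signal versus DMSO baseline means the compound binds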
Protocol: NVS_NR_hPXR is a biochemical, single-readout assay that uses extracted gene-proteins in a cell-free assay. Measurements were taken 2 hours after chemical dosing in a 384-well plate.NVS_NR_hPXR is one of one assay component(s) measured or calculated from the NVS_NR_hPXR assay. It is designed to make measurements of fluorescent resonance energy transfer, a form of binding reporter, as detected with fluorescent resonance energy transfer signals by Time-Resolved Fluorescence Resonance Energy Transfer (TR-FRET) technology.Data from the assay component NVS_NR_hPXR was analyzed into 1 assay endpoint. This assay endpoint, NVS_NR_hPXR, was analyzed in the positive analysis fitting direction relative to DMSO as the negative control and baseline of activity. Using a type of binding reporter, loss-of-signal activity can be used to understand changes in the binding as they relate to the gene NR1I2. Furthermore, this assay endpoint can be referred to as a primary readout, because the performed assay has only produced 1 assay endpoint. To generalize the intended target to other relatable targets, this assay endpoint is annotated to the nuclear receptor intended target family, where the subfamily is non-steroidal.
Binding assays used specific radioligands (tritiated, iodinated) with non-radioactive competitive displacement ligands in agonist or antagonist protocols (as indicated) and various reference compounds and inhibitors to titrate specific binding to receptors and transporters. Most enzyme assays (CYPs, kinases, phosphatases, proteases, HDACs) used recombinant protein and specific substrates (fluorescence mostly, some colorimetric and radioactive) and inhibitors, followed by a biochemical separation of substrate and product. All assays for the biochemical HTS were initially run in duplicate at a single concentration (10 uM for CYP450 assays and 25 uM for all others). […] Each assay was run with positive and negative controls, and concurrent controls on every plate. The follow-up (secondary) screen tested active chemical-pairs in concentration series, as well as a few additional assays not tested in the primary screen, some selected negative inactives, and several cases re-run in the concentration series for confirmatory purposes.

Nuclear receptor subfamily 1 group I member 2 (Homo sapiens), sequence (O75469 whole entry, looked up): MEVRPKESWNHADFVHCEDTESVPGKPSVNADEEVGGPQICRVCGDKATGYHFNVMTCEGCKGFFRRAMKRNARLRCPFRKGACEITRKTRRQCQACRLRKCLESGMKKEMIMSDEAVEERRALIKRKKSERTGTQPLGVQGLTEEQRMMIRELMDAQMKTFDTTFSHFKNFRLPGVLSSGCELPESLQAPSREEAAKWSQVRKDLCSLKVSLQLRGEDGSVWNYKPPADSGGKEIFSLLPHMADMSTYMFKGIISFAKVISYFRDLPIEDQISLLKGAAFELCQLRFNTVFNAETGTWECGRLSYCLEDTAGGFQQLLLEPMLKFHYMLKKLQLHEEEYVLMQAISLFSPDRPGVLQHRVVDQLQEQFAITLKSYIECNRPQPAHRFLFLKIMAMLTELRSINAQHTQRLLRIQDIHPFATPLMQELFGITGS

| Compound | outcome | AC50 |
| --- | --- | --- |
| Cc1ccc(C)c2ccccc12 | inactive |  |
| CC(C)[C@@H](C(=O)O[C@@H](C#N)c1cccc(Oc2ccccc2)c1)c1ccc(Cl)cc1 | inactive |  |
| CCOC(=O)COc1ccc(Cl)cc1Cl | inactive |  |
| CC(C)(c1cc(Cl)c(O)c(Cl)c1)c1cc(Cl)c(O)c(Cl)c1 |  | 5.12 µM (active) |
| CN(C)C(=O)C(c1ccccc1)c1ccccc1 | inactive |  |
| CCC(=O)c1ccc(Cl)cc1 | inactive |  |
| [CH3][Sn]([CH3])([Cl])[Cl] | inactive |  |
| Cc1cc(C)c(C2=C(OC(=O)CC(C)(C)C)C3(CCCC3)OC2=O)c(C)c1 | inactive |  |
| CCOC(=O)NC(=S)Nc1ccccc1NC(=S)NC(=O)OCC |  | 6.55 µM (active) |
| Oc1ccc(Cl)cc1 | inactive |  |
| CCc1cccc(C)c1N(C(=O)CCl)[C@@H](C)COC |  | 5.91 µM (active) |
| CCCCCCCCCCCCCCCC[N+](C)(C)C |  | 0.899 µM (active) |
| O=C(NC(=O)c1c(F)cccc1F)Nc1ccc(Oc2ccc(C(F)(F)F)cc2Cl)cc1F | inactive |  |

Source: PubChem BioAssay (EPA / NIEHS)
